# DNA FID counter = compounds displacing fluorescent DNA intercalator, primary screen, artefact control for HCV NS3 helicase inhibitor project, biochemical, FID fluorescence | DNA fluorescent intercalator displacement | inhibition, % at 7.9 µM | 290,000 compounds, 0.17% hits | AID 1845, 2009; in the data active = inhibition above about 37%;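 also: 0% = vehicle and 100% = reference compound; higher means more ethidium bromide displaced from hairpin DNA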
# PREPL inh = PREPL enzyme inhibitors, primary screen, biochemical, fluorescence polarization; inhibition, % at 5.96 µM; Prolyl endopeptidase-like (Homo sapiens), Q4J6C6; recombinant PREPL, fluorescence polarization activity-based probe; 320,000 compounds, 0.68% hits; AID 2751, 2010; in the data active = inhibition above about 43%;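 also: 0% = enzyme with DMSO and 100% = wells lacking enzyme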
# ANO1 block = TMEM16A chloride channel inhibitors, primary screen, cell-based, HTS. HEK293 TMEM16A/YFP iodide influx fluorescence, ionomycin. 310,000 compounds, 1.2% hits. Anoctamin-1 (Mus musculus), Q8BHY3. normalized B-score (activity score, 25-100; higher = stronger inhibition) at 10 µM. AID 588511, 2011;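 active = ratio plate-corrected score three or more library SD toward inhibition, starting fluorescence score within five deviations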;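 also: score derived from kinetic fluorescence span divided by baseline fluorescence per well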
# ANO1 activ = TMEM16A chloride channel activators or potentiators, primary screen, cell-based, HTS | Anoctamin-1 (Mus musculus), Q8BHY3 | HEK293 TMEM16A/YFP-H148Q/I152L, iodide quench fluorescence; hits give low values | B-score at 10 µM | 340,000 compounds, 0.3% hits;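 active = fluorescence-ratio B-score plate-corrected deviation score at least 3 library SD below zero, with starting fluorescence score within 5 deviations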;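 also: channel opened by trigger with iodide after compound preincubation; score built on the fluorescence ratio of max minus min over baseline; more negative score means more quench and so TMEM16A activation or potentiation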
# PP5 primary = PP5 phosphatase inhibitors, primary screen, biochemical, fluorescence; purified PP5c, OMFP substrate fluorescence; Serine/threonine-protein phosphatase 5 (Homo sapiens), P53041; 320,000 compounds, 0.18% hits; inhibition, % at 6.7 µM;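 active = inhibition above the campaign's mean inhibition across all tested compounds plus 3 SD, cut at about 9.5% in these data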;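 also: 0% = DMSO only and 100% = 100 µM cantharidin control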
# PP1 counter = PP1-alpha phosphatase inhibitors, primary screen, counter-screen for PP5 inhibitor project, biochemical, fluorescence, OMFP substrate, single point; Serine/threonine-protein phosphatase PP1-alpha catalytic subunit (Homo sapiens), P62136; purified PP1alpha; inhibition, % at 6.7 µM; 320,000 compounds, 0.9% hits; AID 2235, 2010;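 active = inhibition above the mean inhibition of all tested compounds plus 3 SD, computed separately for each screening campaign, cut at about 15% in these data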
# Target sequence (P62136 whole entry, looked up): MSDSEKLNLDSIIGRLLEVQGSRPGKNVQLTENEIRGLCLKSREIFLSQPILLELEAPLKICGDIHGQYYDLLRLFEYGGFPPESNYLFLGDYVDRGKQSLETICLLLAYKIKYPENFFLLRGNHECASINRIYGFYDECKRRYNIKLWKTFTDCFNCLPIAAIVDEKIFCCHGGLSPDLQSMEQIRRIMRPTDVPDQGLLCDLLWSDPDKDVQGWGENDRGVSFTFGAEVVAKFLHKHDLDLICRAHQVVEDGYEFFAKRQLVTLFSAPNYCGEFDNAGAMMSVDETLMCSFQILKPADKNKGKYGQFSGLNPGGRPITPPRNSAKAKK
# Numbers without * were called inactive; i = inactive; . = not tested or not shown; + = active, no number. An excerpt weighted towards active compounds, which were near 2.7% of everything screened.
SMILES,DNA FID counter,PREPL inh,ANO1 block,ANO1 activ,PP5 primary,PP1 counter
CCOC(=O)c1c(NC(=O)c2cc(C)on2)c2cc([N+](=O)[O-])ccc2n1C,-1,10,i,.,2,-1
O=C(C[C@@H]1C/C=C\C[C@H](Cc2ccc(F)cc2)C(=O)OC[C@H]2CCCN2C1=O)NCCO,.,35,.,.,.,.
Cc1ccccc1-c1nc(CN2CCC(C(=O)N3CCC(C(N)=O)CC3)CC2)c(C)o1,4,38,i,i,0,-5
ON=C1c2cc(OCCN3CCCCC3)ccc2-c2ccc(OCCN3CCCCC3)cc21,15,1,i,i,0,-3
O=C(COC(=O)CCc1ccc(S(=O)(=O)N2CCOCC2)cc1)NCc1ccc(Cl)cc1,-29,3,i,i,2,-1
Cc1ccccc1NC(=O)Cc1nc(COC(=O)c2ccccn2)cs1,.,-12,i,i,3,-12
Cn1c(=O)n(C)c2cc(S(=O)(=O)N3CCCCC3)ccc21,-2,-4,i,i,1,-4
Cc1cc(Nc2nc3ccccc3nc2Cl)n(-c2ccc([N+](=O)[O-])cc2)n1,4,16,100*,i,2,-3
CC(C)C(NC(=O)c1ccc(F)cc1)C(=O)N1CCN(C(=O)c2ccco2)CC1 (stereo unspecified),.,1,.,i,-2,-1
CC12CC3CC(C)(C1)CC(C(=O)NC1=NCCS1)(C3)C2,-5,-3,i,i,3,-1
O=C1NC(=O)C2(CCCCCCC2)N1,.,.,.,i,.,.
CCOc1cc(/C=N/NC(=O)c2cc(C)[nH]n2)ccc1OC(=O)c1ccc([N+](=O)[O-])cc1,3,7,100*,.,1,-3
CSc1ccc(CNc2ccc(Cl)cc2)cc1,2,19,25*,i,0,0
Cc1ccccc1-n1ncc2c1CC(C)(C)CC2NC(=O)CN1CCCC1=O (stereo unspecified),-25,1,i,i,1,-4
O=C1/C(=C\c2cccc([N+](=O)[O-])c2O)SC(=S)N1Cc1ccccc1,17,-16,100*,i,-4,2
O=S(=O)(N1CCCCC1)N1CCN(c2cc(Cl)ccc2Cl)CC1,-10,6,i,-8*,1,1
CCCOc1ccc(C2C(C(=O)c3ccc(C)o3)=C(O)C(=O)N2CCN2CCOCC2)cc1OC (stereo unspecified),-13,0,100*,i,2,-2
CCCC(=O)Nc1ccc(Br)c(Cl)c1,1,-31,i,i,1,1
CCOCCCNC(=O)CS(=O)(=O)Cc1nc(-c2cccc(OC)c2)oc1C,-22,5,25*,i,1,-2
CCNS(=O)(=O)c1cc(OC)ccc1OC,38*,-11,i,i,1,-2
CCOC(=O)Cc1csc(NC(=O)c2ccc(C)cc2)n1,-14,-1,i,i,-1,-3
O=C(CCSc1nc(-c2ccco2)cc(C(F)(F)F)n1)NCc1ccccn1,-19,-5,i,-15*,1,-1
O=C(COc1cccc2ccccc12)Nc1ccc(Cl)cc1C(=O)O,-15,1,100*,i,1,8
COc1ccc(-c2n(CC(=O)OC3CC(C)CCC3C(C)C)c3ccccc3[n+]2C)cc1 (stereo unspecified),36,.,.,-6.1*,.,.
O=C1NN(c2ccc(F)c(Cl)c2)C(=O)/C1=C\c1cccc(OC(=O)c2cccs2)c1,-8,31,i,i,2,15*
SMILES,DNA FID counter,PREPL inh,ANO1 block,ANO1 activ,PP5 primary,PP1 counter
Cc1cccc(N2C(=O)C(O)=C(C(=O)c3cccs3)C2c2ccc(F)cc2)n1 (stereo unspecified),-25,16,i,i,2,7
COc1ccccc1C(=O)N(CCC1CCCN1C)c1nc2ccccc2s1 (stereo unspecified),42*,-37,i,i,-1,0
O=C(c1cc(COc2ccc3ncccc3c2)on1)N1CCCCCC1,-25,7,i,i,2,-3
COc1ccc(-c2ccc3c(c2)S(=O)(=O)c2cccc(C(=O)NCc4cc(C)oc4C(F)(F)F)c2C3=O)cc1OC,.,2,.,i,.,.
O=C(CSc1c(Cl)cccc1Cl)N1CCC(c2nc3ccccc3s2)CC1,-7,-36,100*,i,2,1
Cc1c(N2C(=O)/C(=C/c3ccc(N(C)C)cc3)N(C)C2=S)c(=O)n(-c2ccccc2)n1C,.,.,.,-8*,.,.
Cc1ccc2c(c1)c1c(n2CC(O)Cn2c(C)nc3ccccc32)/C(=N\O)CCC1 (stereo unspecified),-3,18,100*,-12*,6,2
CN(C)CCNC(=O)c1ccc(Sc2ccc(Br)cc2)c([N+](=O)[O-])c1,39*,-12,i,i,-1,0
C/C(=N\Nc1ccc(Cl)c(C(=O)O)c1)c1ccc[nH]1,-9,7,i,i,0,-1
CCCSc1oc(-c2ccco2)nc1S(=O)(=O)c1ccccc1,-23,-10,i,i,3,0
CC(CSc1nnnn1-c1ccccc1)Cn1c(N2CCCC2)nc2c1c(=O)[nH]c(=O)n2C (stereo unspecified),-7,46*,i,i,-1,0
Nc1c(Cl)cc(-c2csc(N3CCCC3c3nc4cc(Cl)c(N5CCCCC5)cc4n3CCCO)n2)cc1Cl (stereo unspecified),.,16,i,i,4,17*
Cc1ccccc1-c1nc(CS(=O)(=O)CC(=O)NCCCN2CC(C)CC(C)C2)c(C)o1 (stereo unspecified),37*,32,i,i,1,7
CC(C)n1nccc1NC(=O)COC(=O)c1ccc(NC(N)=O)cc1,.,18,.,i,.,.
Cc1ccc(NC(=O)/C(C#N)=C(\N)C(Cl)(Cl)Cl)nc1,3,22,i,-11*,-1,-5
COc1ccc(C(=O)NC(=S)Nc2ccc(S(N)(=O)=O)cc2)cc1,-3,-6,i,i,4,-3
CN(C)c1ccc(-c2noc(C3CCN(S(=O)(=O)c4ccc(C(=O)O)cc4)CC3)n2)cc1,-27,9,i,i,5,5
